USP17 block = inhibitors of human USP17 deubiquitinase. inhibition, % at 50 µM. A8MUK1. purified USP17, Ub-rhodamine cleavage fluorescence, 3 h. 47,000 tested, 6.5% active. AID 1645855
Target sequence (A8MUK1 whole entry, looked up): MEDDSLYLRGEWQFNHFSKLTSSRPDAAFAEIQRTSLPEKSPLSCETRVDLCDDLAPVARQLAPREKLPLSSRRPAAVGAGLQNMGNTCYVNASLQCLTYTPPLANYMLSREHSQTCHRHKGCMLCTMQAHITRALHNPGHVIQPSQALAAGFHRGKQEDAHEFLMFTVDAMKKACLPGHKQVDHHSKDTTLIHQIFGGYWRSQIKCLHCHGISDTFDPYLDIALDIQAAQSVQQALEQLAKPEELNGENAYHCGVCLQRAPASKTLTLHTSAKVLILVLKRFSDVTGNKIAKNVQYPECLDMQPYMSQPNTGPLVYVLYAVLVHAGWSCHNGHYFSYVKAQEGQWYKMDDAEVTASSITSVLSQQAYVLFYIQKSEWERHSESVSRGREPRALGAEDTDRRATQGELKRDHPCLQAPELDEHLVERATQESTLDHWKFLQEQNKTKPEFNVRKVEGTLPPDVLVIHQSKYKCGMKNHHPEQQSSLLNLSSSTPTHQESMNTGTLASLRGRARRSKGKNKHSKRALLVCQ
USP30 block = blocks human USP30 ubiquitin-rhodamine cleavage; 47,000 tested, 5.3% active; purified USP30, Ub-rhodamine cleavage fluorescence; inhibition, % at 25 µM; Q70CQ3; AID 1645860
Each line names hits and unclear results; the compound was inactive in the other large screens. Most compounds without a hit are left out; they make up all but 9.6% or so of the library. No stated cut-off is given here; in the data, active means inhibition above about 30%; inactive means the rest.

Fc1ccc(Cl)cc1-c1nnc(-c2ccc(-n3ccnc3)nc2)o1	USP17 block 48, USP30 block 46
Cc1ccc(NC(=O)CCS(=O)(=O)c2ccc3c(c2)OCC(=O)N3)cc1Cl	none
O=C(CSc1nc2ccccc2o1)N1CCCc2ccccc21	none
O=C(Nc1ccc(-c2cn3ccccc3n2)cc1)C1C=C2C=C(Br)C=CC2OC1=O (stereo not drawn)	USP30 block 49
Cc1nc2nc3ccccc3n2c(C)c1C/C=C/c1ccccc1	none
COc1ccc(CC(NC(C)=O)C(=O)NC2CCN(c3c(Cc4ccccc4)c(C)nc4ncnn34)CC2)cc1OC (stereo not drawn)	USP17 block 47, USP30 block 71
Cc1ccc(CCNC(=O)c2cnc3sc4c(n3c2=O)CCC4)cc1	none
COc1noc(C2CCN(S(=O)(=O)c3ccc(O)cc3)CC2)c1C	none
COc1ccccc1Nc1ncc2c(n1)CC(C)CC2=O (stereo not drawn)	none
CCCCN1CC(C(=O)Nc2ccc(C(=O)Nc3ccc(F)c(Cl)c3)cc2)CC1=O (stereo not drawn)	USP17 block 52
Cc1ccc(C)n1CC1CCNCC1	none
O=C(Cc1c(C(=O)O)[nH]c2ccccc12)NC1CCCc2ccccc21 (stereo not drawn)	none
CC(NC(=O)c1ccccc1)c1nc(-c2ccc(S(=O)(=O)N3CCCC3)cc2)no1 (stereo not drawn)	USP17 block 43
COc1ccc(CNC(=O)CN2C(=O)CC(c3ccccc3)=Nc3ccccc32)cc1	USP17 block 82.8
O=C(NCc1ccccc1)C1CCN(c2cnc(N3CCOCC3)nc2)CC1	none
C=C1CCC[C@]2(C)C[C@H]3OC(=O)C(CNCc4ccc(F)cc4)[C@H]3CC12 (stereo partly drawn)	none
Cc1cc(NC(=O)CCn2ccc(=O)[nH]c2=O)ccc1C(C)C	none
CC(C)[C@H](NC(=O)[C@H](Cc1c[nH]c2ccccc12)n1c(=O)[nH]c2ccccc2c1=O)C(=O)N1CCC(C(=O)O)CC1	none
COc1ccc(NC(=O)Cn2c(=O)n(CC(=O)NCc3ccc(C)cc3)c(=O)c3sccc32)cc1OC	USP17 block 71.3, USP30 block 75.3
O=C1N(Cc2ccc(F)cc2Cl)CCN1c1ccc2c(c1)CCC2	none
NC(N)=NCCC(=O)N1CCn2nc(-c3ccc4ccccc4c3)cc2C1	USP30 block 40
O=C(CCCn1c(SCC(=O)Nc2cccc(C(F)(F)F)c2)nc2ccccc2c1=O)NCCc1ccccc1	USP30 block 35
COc1ccc(S(=O)(=O)NCC(C)(C)SCc2ccc(F)cc2)cc1	USP30 block 31.3
Cc1ccc(C(=O)c2cn(CC(=O)Nc3ccc4c(c3)OCO4)c3ccccc3c2=O)cc1	USP17 block 85, USP30 block 79
CCOC(=O)C1CCN(C(=O)c2ccc(CNS(=O)(=O)c3ccc(OC)cc3)cc2)CC1	none
CC(C)c1cc(NCc2cccnc2)n2nc(-c3cccnc3)nc2n1	none (no result: USP30 block)
CCN1C[C@@H]2C[C@]2(c2ccccc2OC)C(=O)c2ncccc21	USP17 block 65.0
COc1ccc(-c2ccc(CCC(=O)Nc3cccc4ccccc34)o2)cc1	none (no result: USP17 block)
Cc1ccc(NC(=O)Cn2cc(C(=O)c3ccccc3)c(=O)c3cc(C)ccc32)cc1	none
Cc1ccc(NC(=O)CCc2nc3c(C)nn(-c4ccccc4)c3n(C)c2=O)cc1C	none
Cc1cccc(C(=O)NCc2nc3ccccc3n2Cc2ccccc2C)c1	USP17 block 59.2
O=C(Cn1ccc2ccn(Cc3cccnc3)c2c1=O)NC1CCCC1	none
Cc1ccc(Nc2nc(NC3CCCC3)nc3c2cnn3C)cc1C	none
Cc1cccc(NC(=O)CSc2nnc(-c3ccoc3C)o2)c1	none
COCCC(=O)N1CC2(CCN(CC(c3ccccc3)c3ccccc3)CC2)C1	none
Cc1cc(C)cc(NC(=O)Cn2c(=O)n(Cc3ccncc3)c(=O)c3ncccc32)c1	none
CCOC(=O)c1cc2c(ccn2C)n1Cc1ccccc1C#N	none
COc1ccc(C(=O)c2c[nH]c(C(N)=O)c2)cc1	none
Cc1cc2cc(O)cc(O)c2c(=O)o1	none
CCCCN1CC(C(=O)Nc2ccc(C(=O)Nc3cccc(Cl)c3)cc2)CC1=O (stereo not drawn)	none
Cn1c(=O)n(CC(=O)NCc2cccc(F)c2)c2cccnc21	none (no result: USP30 block)
CCC(C)C(NC(=O)C(C(C)CC)N(C)C)C(=O)N1CCC2Oc3ccc(OC)c(c3)/C=C\NC(=O)C3CCCN3C(=O)C21 (stereo not drawn)	none
CN(C)S(=O)(=O)c1ccc(N2CCCC2)c(C(=O)Nc2ccc(-c3cn4ccsc4n3)cc2)c1	USP17 block 52, USP30 block 38
CCc1ccccc1NC(=O)CN1C(=O)CSc2ncccc21	none
CN(C)CCNC(=O)c1cc(-c2cnc(Nc3ccccc3)nc2)cn1C	none
O=C(CN(Cc1ccc(F)cc1)C(=O)Cn1nnc(-c2ccc(F)cc2)n1)NC1CCCC1	none
COC(=O)c1ccc(CSc2nnc(CNC(=O)COc3ccc(Cl)cc3)o2)o1	none
Nc1ncnc2nc(SCc3nc4ccccc4c(=O)n3-c3cccc(C(F)(F)F)c3)[nH]c12	none
Cc1ccc(S(=O)(=O)c2cn(Cc3ccccc3Cl)c3nc(C)ccc3c2=O)cc1	none (no result: USP30 block)
COc1ccc(CN(CC(=O)NC2CCCCC2)C(=O)CCC(=O)Nc2ccccn2)cc1	USP30 block 48
O=C(NC1CCCc2ccccc21)c1cc(Cl)ccn1 (stereo not drawn)	none (no result: USP17 block)
N#Cc1cc(C(=O)c2ccc(Cl)cc2)c[nH]1	USP17 block 50.5
c1ccc(CNc2nnc(-c3nc(C4CC4)no3)c3ccccc23)cc1	none (no result: USP30 block)
c1cc(-c2cc(N3CCCCCC3)n[nH]2)ccn1	none
Cc1ccc2cccc(OCc3nnc(SCC(=O)c4ccc(Cl)cc4)n3C)c2n1	USP17 block 61, USP30 block 39
Cc1nn(-c2ccccc2)c2c1nc(CCC(=O)NCc1ccccc1F)c(=O)n2C	USP30 block 42.8
COc1ccccc1NC(=O)CNC(=O)c1nn(-c2ccc(OC)c(OC)c2)c(=O)c2ccccc12	USP17 block 68.2
COc1ccc(-c2onc(C)c2C)cc1S(=O)(=O)NCc1ccccc1	none
CCOc1cc2[nH]c(=O)n(CC3CCC(C(=O)NCCc4c[nH]c5ccccc45)CC3)c(=O)c2cc1OCC (stereo not drawn)	USP30 block 37.0
COc1ccc(S(=O)(=O)N2CCC(c3nccc(C)n3)C2)cc1 (stereo not drawn)	none
O=C(NCCc1nc2ccccc2[nH]1)c1[nH]nc2c1CCc1ccccc1-2	USP30 block 45
CC1(C(=O)N2CCC3(C2)c2ccccc2S(=O)(=O)N3Cc2ccccc2)CC1 (stereo not drawn)	none
Cc1ccc(NC(=O)C2CCCN(c3cnccn3)C2)cc1 (stereo not drawn)	none
Cc1ccc(C(C(=O)NC2CCCCC2)N(C(=O)CCCC(=O)Nc2ccccn2)c2ccc(C)cc2C)cc1 (stereo not drawn)	USP17 block 49
Cc1csc2ncc(C(=O)NCCc3ccc(Cl)cc3)c(=O)n12	USP17 block 37
CCOc1ccc2c(c1)c(=O)c(C(=O)c1ccccc1)cn2CC(=O)Nc1ccccc1	USP17 block 60
Cc1cc(N2CCN(c3ncccn3)CC2)nc2ccc(NC(=O)c3ccco3)cc12	USP17 block 67.2, USP30 block 57.5
Clc1cccc(CN2CCc3nc(N4CCOCC4)ncc3C2)c1	none
Cn1cnc2c(C(=O)NC3CCCC3)nn(-c3ccc(Cl)cc3)c2c1=O	none
COc1ccc(CNC(=O)Cn2c(=O)c3c(ncn3C3CCCC3)n(Cc3ccccc3)c2=O)cc1	USP17 block 43
CCOc1ccccc1NC(=O)c1ccc(-n2nnnc2SC)cc1	none
